From PubChem
hcDAF-12 act – H. contortus DAF-12 nuclear receptor activators, primary screen, cell-based, luminescence, HEK293, lit1-tk-luc reporter; HEK293 hcDAF-12 lit1-tk-luc reporter; 0% DMSO, 100% Δ7-dafachronic acid; activation, % at 6.8 µM; 370,000 tested, 1.4% active;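 active = activation above the mean of all tested compounds plus 3 SD, cut at about 5.5% in these data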
DAX1 inh-1 – DAX1 (NR0B1) inhibitors, primary screen, cell-based, HEK293, Gal4-DAX1, luciferase luminescence; Nuclear receptor subfamily 0 group B member 1 (Homo sapiens), P51843; HEK293 Gal4-DAX1 luciferase reporter; inhibition, % at 6.75 µM; 340,000 tested, 0.99% active; AID 504766, 2011;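 active = inhibition above the mean over all tested compounds plus 3 SD, cut at about 4.2% in these data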;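 also: inhibition shows as a rise in luminescence from relieved DAX1 repression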
DAX1 inh-2 – DAX1 (NR0B1) inhibitors on StAR promoter, primary screen, cell-based, luminescence, SF-1 (NR5A1), full-length DAX-1; HEK293T StAR-luciferase reporter, SF-1/DAX-1 repression relief; inhibition, % at 6.8 µM; 370,000 tested, 1.1% active;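 active = inhibition above the mean over all tested compounds plus 3 SD, cut at about 3.6% in these data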;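 also: higher inhibition means more luminescence from relief of DAX-1 repression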
ssDAF-12 act – S. stercoralis DAF-12 nuclear receptor activators, primary screen, cell-based, luminescence, HEK293, GRIP1 co-expression, lit1-tk-luc; AID 652126, 2013; activation, % at 6.8 µM; 370,000 tested, 1% active; HEK293 ssDAF-12/GRIP1 lit1-tk-luc reporter; % of 3 µM dafachronic acid response;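 active = activation above the mean over all tested compounds plus 3 SD, cut at about 0.9% in these data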
hgDAF12 agonist – H. glycines DAF-12 receptor agonists, primary screen, cell-based, luminescence, HEK293, GAL4 fusion, UAS-luciferase; HEK293 GAL4-hgDAF12 UAS-luciferase reporter, agonist luminescence; normalized to butyrate control; activation, % at 6.8 µM; 370,000 tested, 1.8% active; AID 687014, 2013;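 active = activation above a cutoff set at the mean of all screened compounds plus 3 SD, cut at about 10% in these data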
AHR act – AHR activators, primary screen, cell-based, luminescence, luciferase reporter, human; AID 2796, 2010; Aryl hydrocarbon receptor (Homo sapiens), P35869; AHR-responsive luciferase reporter cells; activation, % at 5 µM; 320,000 tested, 2.5% active; in the data active = activation above about 47%
A number is an active result; 0 = inactive; - = no result shown. This is a sample that favours compounds with a hit; in the whole collection about 5.7% have one here.

SMILES	hcDAF-12 act	DAX1 inh-1	DAX1 inh-2	ssDAF-12 act	hgDAF12 agonist	AHR act
CCCN1C(=O)c2ccc(C(=O)Nc3cc(C)ccc3O)cc2C1=O	0	0	0	0	0	0
Nc1ncc(-c2ccc(F)cc2)nc1N1CCN(CCO)CC1	0	-	0	0	0	-
COC(=O)c1cc(-c2ccc(Br)cc2)on1	0	0	0	0	0	0
Cc1nc(C)n(CC(=O)N2CCCC(C(=O)c3cccc4ccccc34)C2)n1 (centres undefined)	0	0	0	0	11	0
Cc1nn(-c2cccc(Cl)c2)nc1C(=O)O	0	0	0	0	0	0
C/C(=N/NC(=O)c1ccc2c(c1)OCO2)c1ccc(Br)s1	0	0	0	0.9	0	0
O=C(/C=C/c1ccco1)Nc1cccc(S(=O)(=O)N2CCOCC2)c1	0	0	0	0	0	50
Cc1ccc(NC(=O)C2CCCN(c3cnccn3)C2)c(C)c1 (centres undefined)	0	0	0	0	0	47.1
O=C(NNc1nc2c(F)cc(F)cc2s1)C1COc2ccccc2O1 (centres undefined)	0	0	0	0	0	0
O=C(O)CCCNc1c(C(=O)Nc2ccc(Cl)cc2)cc([N+](=O)[O-])cc1[N+](=O)[O-]	0	0	0	0	0	56
COc1ccc(N(C)S(=O)(=O)c2cccc(C(=O)OCC(=O)c3c(N)n(C)c(=O)n(C)c3=O)c2)cc1	0	0	0	2.5	0	0
c1coc(-c2nc(-c3ccncc3)no2)c1	0	0	0	1.7	13	0
CN(CCC1CCOCC1)C(=O)CC1C(=O)NCCN1CC1CCCCC1 (centres undefined)	0	0	0	0	0	0
COc1ccc(-c2noc(CN(C)C3CCOCC3)n2)cc1	0	0	0	0	0	0
Cc1nc(-c2cc(-c3ccc(Cl)cc3)no2)cs1	0	4.5	0	0	0	0
O=C(CN1C(=O)C2CCCCC2C1=O)Nc1ccccc1N1CCCC1 (centres undefined)	0	0	4.1	0	0	0
CC(=O)c1cccc(NC(=O)C2C3C=CC(C3)C2C(=O)O)c1 (centres undefined)	0	0	0	0	0	0
Cc1cc(C)n(-c2nc(-c3ccc(Cl)cc3)cs2)n1	0	0	0	0	0	60
CN(C)C1=NCCN1CCC1CCCC1	0	0	0	0	0	0
COCCn1c(SCC(=O)Nc2ccc(C(N)=O)cc2)nc2c([nH]c3ccccc32)c1=O	0	0	0	0	0	52
COc1c(O)ccc(/C=N\NC(=O)c2ccc3c(c2)OCO3)c1[N+](=O)[O-]	0	5.5	0	0	0	0
CCCCn1c(SCC(=O)N(C)C)nnc1-c1ccncc1	0	0	0	0	0	0
COc1ccc(Cc2c(-c3cccc(Br)c3)nc3cc(C)c(Br)c(C)n23)c(C)c1	0	-	0	0	0	-
COc1cc(NC(=O)C2C3C=CC(C3)C2C(=O)O)ccc1NC(=O)c1ccccc1 (centres undefined)	0	0	0	0	0	56.0
O=c1ccn(-c2ccccc2)[nH]1	0	4.4	0	0	0	0
SMILES	hcDAF-12 act	DAX1 inh-1	DAX1 inh-2	ssDAF-12 act	hgDAF12 agonist	AHR act
O=C(COC(=O)c1ccccc1O)Nc1ccc(N2CCOCC2)cc1	0	0	0	0	0	0
CCOc1ccc(/C=N/NC(=O)c2cc3c(OC)cccc3[nH]2)cc1	0	0	0	0	0	0
COc1ccc(NC(=O)c2ccc3ccccc3c2OC)cc1	0	4.4	0	0	0	0
Cc1cccc(NC(=S)N/N=C/c2cccc(O)c2)c1C	0	0	0	0	0	0
O=C(CC(=O)NC1CCCCC1)N/N=C/c1ccccc1F	0	-	0	0	0	0
CCc1nnc(NC(=O)/C=C/c2cccs2)s1	0	0	0	0	0	52.2
Cc1ccc(NC(=O)C2CC2c2ccccc2)c([N+](=O)[O-])c1 (centres undefined)	0	6.0	0	0	0	0
CC(=O)c1ccc(N2Cc3ccccc3/C2=N\C(=O)Nc2ccc(Cl)cc2)cc1	0	0	0	0	12	0
Cc1nnc(NC(=O)CCC(=O)N2CCN(CCOc3cccc4ccccc34)CC2)s1	0	-	0	0	0	0
O=C(NNc1nc2ccccc2s1)C1CC1	0	0	0	0	0	0
CC(=O)Nc1cccc(NC(=O)CSc2nccn2Cc2ccccc2)c1	0	0	0	0	0	0
CC(=O)N1CCN=C1SCc1ccccc1Cl	0	5.0	0	0	0	0
CCNc1ccc(C(=O)OCC(=O)N(Cc2ccccc2)C(C)(C)C)cc1[N+](=O)[O-]	0	0	0	0	0	0
COC(=O)C1CN(Cc2ccccc2)C(=O)C1=O (centres undefined)	0	0	0	0	0	-
COc1cc(O)sc1C=Nc1ccc(Cl)cc1	0	0	0	0	0	48.1
Cc1ccccc1CN1CCN(C(=O)CC(C)C)CC1	0	0	0	0	0	0
C/C(=N\N1CCN(Cc2ccc(Cl)cc2)CC1)c1ccc(F)cc1	0	4.5	0	0	0	0
CCc1ccc(NC(=O)c2noc3c2CCc2ccccc2-3)cc1	0	0	0	0	0	0
CC(C)Sc1nnc(NC(=O)c2ccco2)s1	0	0	0	1.8	0	0
COc1cc(/C=C2/NC(=O)NC2=O)cc(Br)c1OCc1cccc(C(=O)O)c1	0	0	0	0	0	0
COc1ccc(Nc2cc(C(=O)NC3CCCC3)c3ccccc3n2)c(OC)c1	0	0	0	0	0	0
CN(C(=O)c1cccc(NC(=O)Cc2ccc(NC(=O)C3CCN(C(=O)CCc4ccccc4)CC3)cc2)c1)C1CCCC1	0	-	0	0	0	-
COc1cccc(-c2nn(-c3ccccc3)cc2CN(C)C(C)c2ccon2)c1 (centres undefined)	0	0	0	0	0	68
CCOC(=O)c1c(NC(=O)CSc2n[nH]c(-c3ccco3)n2)sc(C)c1C	0	0	0	0	0	0
O=C(Cn1nc([N+](=O)[O-])nc1Br)NC(c1ccccc1)c1ccccc1	0	0	0	0	0	0
Cc1cccc(-n2ncc3c(NCc4cccs4)ncnc32)c1	0	0	0	1.2	0	0
CN(CC(=O)NCc1ccccc1Cl)S(=O)(=O)c1ccc2c(c1)n(C)c(=O)c(=O)n2C	5.6	0	0	0	0	0
Cc1ccc(/C=C/C(=O)NC2=NCCS2)cc1	8.0	0	6.4	1.4	17	0
